Data from ChEMBL document CHEMBL4513216, “Probing the Open Global Health Chemical Diversity Library for Multistage-Active Starting Points for Next-Generation Antimalarials” (ACS Infect Dis, 2020).
Hit rate of the full screen: of about 69,000 compounds, about 8,600 (12%) showed an effect of 50% or more. This is one part of a sample in which strong results are shown more often than they occur.

System: Plasmodium berghei
Assay: Screen against P. berghei liver stage (PbLuc), transformed with Luciferase, at 10uM
Format: functional, HepG2
Conditions: tested at 10 uM

SMILES | INHIBITION [%]
CC1CCN(C(=O)C2(Cc3cc(C4CCOC4)no3)CCNCC2)CC1 (centres undefined) | 32.3
CC(C)(C)NC(=O)CN1CCCC(c2ccc(C(=O)O)cc2)C1 (centres undefined) | 26.9
Cc1cnn(Cc2cccc(OCC(N)=O)c2)c1 | 40.7
O=C(CCn1c(C(F)F)cc2cccnc21)NC1CC1 | 22
NC(=O)COc1cccc(CN2CCc3cncnc3C2)c1 | 11.2
NC(=O)c1ccc(-n2ccnc2C2CC2)cc1N1CCCC1 | 36.3
CCOCc1cnc2n1CCN(Cc1nc(C)cs1)C2C (centres undefined) | 41
COc1cccc(CC(=O)NC2CCCc3cn[nH]c32)c1 (centres undefined) | 33.4
CCn1nc(CC(C)C)cc1C(=O)NCc1c(C)cc(C)nc1OC | 47.3
CCCC1COCCN1Cc1ccc(NC(C)=O)cc1 (centres undefined) | -30
c1cc(-c2nnc(C3CCCN(CC4CCCCC4)C3)o2)ccn1 (centres undefined) | 38.8
CC(=O)NCCNC(=O)CN1CCCC1c1c(C)nn(C)c1C (centres undefined) | 60.2
O=C(O)c1ccc(C2CCCN(Cc3ccc(-c4cc[nH]n4)o3)C2)cc1 (centres undefined) | -10.4
Cc1cccc(N2Cc3c(NC4CCCC4)ncnc3N(C)CC2=O)c1 | 7.66
Cc1nnn2c1COC(CNCc1nccs1)C2 (centres undefined) | -3.24
CN(CCc1cccs1)C(=O)Nc1cccc(S(C)(=O)=O)c1 | -93.6
Cc1noc(C(C)N(C)CC(=O)NCCc2ccc(Cl)cc2)n1 (centres undefined) | -9.3
CCCC(C)NC1CCN(c2ccc(-n3ccnc3C)cc2)CC1 (centres undefined) | 52.1
CN(C)c1nc2c(c(=O)[nH]1)Cc1ccccc1OC2 | 54.4
CCOc1c(CNCCCn2ccnc2)cc(Cl)cc1OC | -9.2
Cc1cnn(CC2CCCN2C(=O)c2csc(C(C)C)n2)c1 (centres undefined) | 35.3
COc1cc(N2CCC3(CCCN(Cc4ccccn4)C3)C2)ncn1 (centres undefined) | 84.7
CC1CN(Cc2cccc(CNC3CCCC3)c2)CCO1 (centres undefined) | 37.4
Cc1ccc(CN2CCN(C3CCCC3)CC2CCO)o1 (centres undefined) | 50.9
CCCC(C)Sc1nnnn1C1CCOCC1 (centres undefined) | 15
NC(=O)c1cnn2c1NCC(CNCCCc1ccccc1)C2 (centres undefined) | 6.35

SMILES | INHIBITION [%]
O=C(NCCn1ccc(-c2ccccn2)n1)c1ccncc1 | 31.2
c1ccc2c(OCCN3CCn4c(nnc4C4CC4)C3)cccc2c1 | 21.5
CC(C)COCC(NC(=O)c1cnccn1)c1ccco1 (centres undefined) | -26.6
Cc1cccc(N2N=C(C(=O)NC(C)CCc3ccco3)CCC2=O)c1 (centres undefined) | 12.4
Cc1nnc(NCC2(c3ccccc3)CCC2)c(C#N)c1C | 92.1
COc1ccc2c(c1)OCC(Cc1cnccc1N)C2 (centres undefined) | 29
Cn1cccc(NC(=O)NCCc2cccc(O)c2)c1=O | 57.3
CCS(=O)(=O)N1C[C@@H](O)[C@H](N(C)Cc2ccc(F)cc2)C1 | 11.94
O=C1CCc2cc(-c3csc(CCN4CCOC4=O)n3)ccc2N1 | -26.6
O=C(O)c1cc(S(=O)(=O)Nc2cccc3c2OCCO3)ccc1F | 45.7
Cc1ccc2oc(CN3CCC(C(=O)O)(n4ccnc4)CC3)c(C)c2c1 | -23.5
O=C(NCCNc1ncccn1)N1CCCC1c1ccncc1 (centres undefined) | 11.8
COCCNC(=O)[C@H]1C[C@@H]2CCN(Cc3ccncc3)C[C@H]2O1 | -1.36
CCOC(=O)C1CCN(C(=O)CN2CCCC2c2ccsc2)CC1 (centres undefined) | 54.6
Cc1nc(CN2CCN(C(=O)COCc3ccccc3)CC2)no1 | 4.2
CC1(NC(=O)Cc2csc(NC(=O)c3ccccc3)n2)CCS(=O)(=O)C1 (centres undefined) | -14.2
CCc1nc(CN2CCOC(Cn3cncn3)C2)no1 (centres undefined) | -7.31
CCOc1cc(CN(C)CCC(=O)OC)ccc1OC(F)F | 54.5
Cn1cc(N2C[C@@H]3CN(Cc4ccoc4)C[C@@H]3C2=O)cn1 | -75
CC=C(C)C(=O)NS(=O)(=O)c1ccc(C(F)(F)F)cn1 | 13.8
Cc1cc(N2CCC(C(=O)NC3CC3)CC2)nc(-c2ccncc2)n1 | -0.219
CCC(CC)(CNC(=O)NC1CCCC1(C)C)S(C)(=O)=O (centres undefined) | 2.49
CCc1cccc(OC2CN(C(=O)[C@@H](N)CCSC)C2)c1 | 23.9
COc1ccc(OC)c(C(=O)N2C[C@@H]3CC[C@H]2CN(C)C3)c1 | 9.56
CCc1cc(NCC(N)=O)nc(N2CCCCC2)n1 | 32
CCN1CCc2nc(N3CCOCC3)nc(NC(C)C)c2C1 | 24

SMILES | INHIBITION [%]
CCc1nc(C)sc1CN1CC[C@@](O)(C2CCOCC2)[C@H](C)C1 | -10.9
Cc1cc(C)n(CC(C)Nc2nc(C)nc3c2CCNC3)n1 (centres undefined) | -9.18
COc1ccc(Br)cc1CN(C)C(C)c1nc(C(C)C)no1 (centres undefined) | 3.73
Cc1ncc2c(c1CNC(=O)C1(C)CC1)CCNC2 | 14.6
Oc1cc(C2CCCN(Cc3cccs3)C2)nc(-c2ccccn2)n1 (centres undefined) | 81.5
CO[C@H]1CCN(C2CCOCC2)C[C@@H]1Cc1ccccc1 | -8.51
c1cc(CN2CCCN(c3ccc4cc[nH]c4n3)CC2)ccn1 | 54.4
COc1ccc2c(c1)NC(C1CCN(C(=O)C3CC3)CC1)NS2(=O)=O (centres undefined) | -30.9
O=C(CCn1ccnc1)N1C[C@@H](O)[C@H](Oc2cccc(F)c2)C1 | -31
COc1cc(Cl)ccc1CNC(=O)N1CCC(n2cncn2)CC1 | 0.411
c1ccc(N2CC[C@H](OCC3CC3)[C@@H]2Cc2cccnc2)nc1 | 37.5
COc1cc(C(=O)N2CCC(O)(CN3CCOCC3)C(C)(C)C2)ccn1 (centres undefined) | 7.93
Cc1nn(C)c2c(NC3CCCC3)nc(C3CC3)nc12 | 54.2
O=C(CCc1ccccc1)NCC(O)c1c(F)cccc1F (centres undefined) | 45.7
O=C(Cc1cccs1)N1C[C@@H]2CN(Cc3ccoc3)CCO[C@@H]2C1 | 24.1
O=C(c1cc[nH]n1)N1CCCC(c2cccc(-n3ccnc3)n2)C1 (centres undefined) | 14.4
CN1CCOC[C@H]1c1nc(-c2ccncc2)c[nH]1 | 52
O=C(OCC1CCCN1)c1cccc(NC(=O)c2ccco2)c1 (centres undefined) | -142
CN(Cc1ccco1)C(=O)C1CCCc2ccccc21 (centres undefined) | 50.5
Fc1cccc(CN2C[C@@H]3CN(Cc4ccccn4)C[C@@H]3C2)c1 | 18.6
COCC(=O)N(C)Cc1ccc(Cl)c(Cl)c1 | -11.1
Cc1ccc(N2CCC3(CCN(Cc4csc(C)n4)C3=O)C2)nn1 (centres undefined) | 47.5
Cc1noc([C@]23COC[C@H]2CN(C(=O)Cc2ccsc2)C3)n1 | 38.5
CC(C)c1ncc2c(n1)CN(Cc1cccc(C(N)=O)c1)CC2 | -34
CCc1ccc2c(C3CN(CC4CCC4)C3)ncn2c1 | 27.5
CC(C)Oc1ccc(CN2CCN3CCN(C)CC3C2)cc1CO (centres undefined) | -6.97

SMILES | INHIBITION [%]
CN(C(=O)c1ccccc1N(C)S(C)(=O)=O)c1ccc(C(C)(C)C)cc1 | 31.2
Cc1cccc2c(CCNC(=O)NCCC[S+](C)[O-])c[nH]c12 (centres undefined) | 51
CC(C)c1ccc(OCC(=O)N2CCOCC2c2ncon2)cc1 (centres undefined) | -50.8
CCN1CCN(Cc2coc(-c3cccc(F)c3)n2)CC1 | 65.2
CCSC1(CNc2ncc(Br)cn2)CCOCC1 | 66.4
NC(=O)CN1CCOCC(Cc2ccccc2)C1 (centres undefined) | -4.51
CN(C)CCn1c2c(ccc1=O)CC(NC(=O)c1ccsc1)CC2 (centres undefined) | 37.5
Cc1ccc(C2CCCN2S(=O)(=O)N(C)Cc2nccn2C)o1 (centres undefined) | 40.8
CN(C)S(=O)(=O)N1CCCC(c2nccnc2-c2cccc(Cl)c2)C1 (centres undefined) | 5.37
Cc1nn(C)c2nc(N(Cc3ccccc3)CC3CCCO3)sc12 (centres undefined) | 32.8
Cc1cc(CNc2ccc3nc(C)sc3c2)no1 | -4.33
CCN1Cc2ccccc2CC2(CCN(CC(=O)O)CC2)C1=O | 37.5
CC(Cn1cncn1)NC(=O)NCC(C)(C)c1ccc(F)cc1 (centres undefined) | 64.5
CN(C)CCNC(=O)c1sccc1N(C)S(=O)(=O)c1ccc(Cl)cc1 | 54
CCOCCC(=O)N1CCc2cccc(S(=O)(=O)N3CCOCC3)c2C1 | 53.9
CC(C)Nc1ccc2nc(C3CCN(C(C)C)CC3)nn2c1 | -7.35
Cc1nnc(NC(=O)CN2CCCC2c2c(C)nn(C)c2C)s1 (centres undefined) | -24.2
Cc1c(Cl)cccc1NCc1nc2n(n1)CCCCC2 | 26.7
O=C(Cc1ccc(F)cc1)NCCNCC1CNc2ccnn2C1 (centres undefined) | 19.7
O=C(c1ccco1)N1C[C@@H]2OCCN(CCN3CCCC3)[C@@H]2C1 | 23.3
COCCN1CC(=O)N(C(C)C)C(C)(C)C1 | -1.3
Cc1ccoc1C(=O)N1C[C@H](OCc2cccnc2)[C@H]2OCCC[C@H]21 | 33.4
O=C(c1nnn(-c2ccc(Cl)cc2)n1)N(CCO)Cc1ccccc1 | -23.5
N#Cc1ncn(CCC(=O)Nc2cccc(Cl)c2)n1 | 39.5
O=C(NC1CCN(c2ncccc2F)C1)c1cccc(-n2ccnn2)c1 (centres undefined) | -20.8
c1cncc(C2COC3(CCN(Cc4cccs4)CC3)C2)c1 (centres undefined) | 0.618
